# Data published in PubChem BioAssay (NCATS).
# Results filed as inconclusive are left out. A call without a number means that no potency is given here. The source made the active and inactive calls. Calls follow the shape of the dose curve; as a rule, active = well fitted curve in the direction sought with a large enough effect; inconclusive = small, poorly fitted or top-dose-only effect, or another doubt; inactive = no such curve, though single readings can be large; an effect the other way counts as inactive or inconclusive. Peptide text beside a SMILES is read from it.
# Tests used:
# [1] = molecular target: ATP-dependent 6-phosphofructokinase (Trypanosoma brucei brucei) (UniProt O15648); assay: qHTS Assay to Find Inhibitors of T. brucei phosphofructokinase: hit validation (AID 492961);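 also: luminescence reports ADP formed as PFK phosphorylates fructose-6-phosphate with ATP; series mostly up to about 51 µM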
# In short: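 Measures ADP output of PFK (1.25 nM) at 0.1 mM ATP, 0.5 mM F6P, pH 8.0 TEA buffer with 5 mM MgCl2. No-enzyme wells define full inhibition; uninhibited enzyme wells define zero.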
# [2] = molecular target: Tyrosyl-DNA phosphodiesterase 1 (Homo sapiens) (UniProt Q9NUW8); assay: Confirmation Assay for Inhibitors of Tyrosyl-DNA Phosphodiesterase (TDP1) (AID 489007); conditions: recombinant human TDP1 enzymatic activity, dose-response; also: potency is read from the fitted curve at half-maximal effect; nearly all actives have a fitted effect of over 40% in size
# In short: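 Compounds are preincubated 15 min at room temperature with 1 nM recombinant human Tdp1. The reaction starts on adding 15 nM FITC-phosphotyrosine DNA substrate, runs 5 min, and is detected by AlphaScreen beads after 10 min.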
# [3] = molecular target: M-phase phosphoprotein 8 (Homo sapiens) (UniProt Q99549); assay: qHTS Validation Assay for Inhibitors for MPP8 Chromodomain Interactions with Methylated Histone Tails (AID 488949);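 also: AlphaScreen signal from MPP8 chromodomain bound to biotinylated H3K9me3 peptide; top concentration of the series differs between compounds; nearly all actives have a fitted effect of over 55% in size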
# In short: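 AlphaScreen proximity signal from streptavidin donor and Ni-chelate acceptor beads (10 ug/mL each) reported binding of MPP8 to trimethyl-K9 H3(1-18) peptide, both at 50 nM. The complex formed 30 min before a 30 min compound exposure at room temperature, in PBS pH 7.4.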
# [4] = molecular target: Transient receptor potential cation channel subfamily V member 1 (Homo sapiens) (UniProt Q8NER1); assay: HTS Assay for Compounds that Act as Enhancers of the Vanilloid Receptor 1 (AID 488979)
# In short: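 Calcium influx kinetics via Fluo-8 (480/520 nm) in TRPV1-expressing cells, 2000/well cultured overnight at 35.5C. Compound-alone read 3 min (agonist phase), followed by EC20 capsaicin challenge for 2 min (enhancer phase).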
# [5] = molecular target: Thyrotropin receptor (Homo sapiens) (UniProt P16473); assay: qHTS Assay for Antagonists of the Thyroid Stimulating Hormone Receptor (AID 488980); also: series mostly up to about 58 µM
# In short: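 Inhibition of cAMP raised by EC80 TSH (4 nM final) was read by HTRF, with lysate cAMP competing against cAMP-d2 for cryptate antibody after 30 min at room temperature. The cells were transfected HEK293 held in phosphodiesterase inhibitor RO 20-1724 at 70 uM.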
# [6] = molecular target: Galactokinase (Homo sapiens) (UniProt P51570); assay: qHTS Validation Assay for Inhibitors of Human Galactokinase (GALK) (AID 493189)
# In short: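 Inhibition was measured as remaining ATP, detected by luciferase luminescence after a 1 h room-temperature reaction. Final conditions: 5 nM GALK, 100 uM galactose, 35 uM ATP, pH 8.0 HEPES buffer.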
# [7] = Validation screen for small molecules that induce DNA re-replication in SW480 colon adenocarcinoma cells (AID 504364)
# In short: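 Image-based qHTS: compounds were incubated with SW480 cells for 48 hr, nuclei stained with Hoechst, and per-nucleus fluorescence intensity scanned to flag cells with excess DNA content.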
# Sequence of ATP-dependent 6-phosphofructokinase (Trypanosoma brucei brucei) (O15648 whole entry, looked up): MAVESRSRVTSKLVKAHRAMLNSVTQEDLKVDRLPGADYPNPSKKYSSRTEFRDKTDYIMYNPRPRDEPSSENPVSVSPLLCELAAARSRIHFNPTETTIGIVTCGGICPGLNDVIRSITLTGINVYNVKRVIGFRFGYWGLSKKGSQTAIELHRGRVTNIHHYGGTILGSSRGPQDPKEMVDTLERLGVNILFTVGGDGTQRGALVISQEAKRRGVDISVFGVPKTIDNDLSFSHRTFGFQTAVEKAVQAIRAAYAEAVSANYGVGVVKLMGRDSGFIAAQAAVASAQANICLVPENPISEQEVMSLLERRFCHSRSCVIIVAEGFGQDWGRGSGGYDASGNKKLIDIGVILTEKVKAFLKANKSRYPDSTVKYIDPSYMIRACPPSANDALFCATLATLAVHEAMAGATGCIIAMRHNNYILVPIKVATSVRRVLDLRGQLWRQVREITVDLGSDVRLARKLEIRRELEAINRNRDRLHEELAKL
# Sequence of Tyrosyl-DNA phosphodiesterase 1 (Homo sapiens) (Q9NUW8 whole entry, looked up): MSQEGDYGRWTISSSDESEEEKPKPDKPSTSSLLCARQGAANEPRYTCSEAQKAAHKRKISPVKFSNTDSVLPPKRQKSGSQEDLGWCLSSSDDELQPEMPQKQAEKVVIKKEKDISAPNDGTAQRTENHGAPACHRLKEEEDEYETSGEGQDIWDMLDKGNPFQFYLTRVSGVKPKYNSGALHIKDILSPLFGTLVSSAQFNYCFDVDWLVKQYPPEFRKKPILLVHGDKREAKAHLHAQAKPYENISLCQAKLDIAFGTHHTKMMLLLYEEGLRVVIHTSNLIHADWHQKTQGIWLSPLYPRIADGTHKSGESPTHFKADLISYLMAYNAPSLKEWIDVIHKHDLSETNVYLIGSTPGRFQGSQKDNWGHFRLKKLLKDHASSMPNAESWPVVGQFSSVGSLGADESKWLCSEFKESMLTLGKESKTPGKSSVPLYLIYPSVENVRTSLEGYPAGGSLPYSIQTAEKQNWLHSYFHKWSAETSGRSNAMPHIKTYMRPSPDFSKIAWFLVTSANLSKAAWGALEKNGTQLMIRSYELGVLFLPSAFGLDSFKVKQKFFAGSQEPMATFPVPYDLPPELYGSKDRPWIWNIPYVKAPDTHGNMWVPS
# Sequence of Thyrotropin receptor (Homo sapiens) (P16473 whole entry, looked up): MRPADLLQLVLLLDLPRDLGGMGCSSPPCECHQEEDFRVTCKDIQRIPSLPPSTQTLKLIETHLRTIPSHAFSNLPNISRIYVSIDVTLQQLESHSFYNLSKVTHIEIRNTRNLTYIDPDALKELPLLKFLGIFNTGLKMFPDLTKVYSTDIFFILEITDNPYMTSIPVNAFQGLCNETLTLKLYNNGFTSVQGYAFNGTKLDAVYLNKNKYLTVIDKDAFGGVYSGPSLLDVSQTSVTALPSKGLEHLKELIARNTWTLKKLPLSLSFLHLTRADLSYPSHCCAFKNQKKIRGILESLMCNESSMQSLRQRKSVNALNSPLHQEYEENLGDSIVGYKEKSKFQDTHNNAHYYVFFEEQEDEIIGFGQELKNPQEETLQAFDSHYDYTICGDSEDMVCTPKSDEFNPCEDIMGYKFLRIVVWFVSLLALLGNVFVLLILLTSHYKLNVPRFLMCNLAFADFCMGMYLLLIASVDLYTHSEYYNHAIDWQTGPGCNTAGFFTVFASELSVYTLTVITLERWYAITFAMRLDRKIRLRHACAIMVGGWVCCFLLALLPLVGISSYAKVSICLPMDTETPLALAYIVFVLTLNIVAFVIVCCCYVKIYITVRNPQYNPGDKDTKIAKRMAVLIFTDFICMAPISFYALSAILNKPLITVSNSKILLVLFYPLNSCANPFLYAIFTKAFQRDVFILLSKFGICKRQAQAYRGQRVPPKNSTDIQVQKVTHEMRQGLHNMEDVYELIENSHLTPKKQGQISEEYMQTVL
# Sequence of Galactokinase (Homo sapiens) (P51570 whole entry, looked up): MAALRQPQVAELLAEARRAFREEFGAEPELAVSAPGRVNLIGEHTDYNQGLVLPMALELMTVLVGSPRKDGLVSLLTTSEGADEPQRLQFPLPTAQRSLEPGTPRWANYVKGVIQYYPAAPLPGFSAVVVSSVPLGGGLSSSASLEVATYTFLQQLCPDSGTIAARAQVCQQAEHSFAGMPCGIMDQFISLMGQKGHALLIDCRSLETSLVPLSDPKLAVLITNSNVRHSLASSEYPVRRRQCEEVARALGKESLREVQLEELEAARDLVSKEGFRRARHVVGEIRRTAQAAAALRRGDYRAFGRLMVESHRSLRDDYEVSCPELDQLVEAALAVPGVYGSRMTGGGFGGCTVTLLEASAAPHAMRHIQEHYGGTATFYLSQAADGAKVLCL
# Sequence of Transient receptor potential cation channel subfamily V member 1 (Homo sapiens) (Q8NER1 whole entry, looked up): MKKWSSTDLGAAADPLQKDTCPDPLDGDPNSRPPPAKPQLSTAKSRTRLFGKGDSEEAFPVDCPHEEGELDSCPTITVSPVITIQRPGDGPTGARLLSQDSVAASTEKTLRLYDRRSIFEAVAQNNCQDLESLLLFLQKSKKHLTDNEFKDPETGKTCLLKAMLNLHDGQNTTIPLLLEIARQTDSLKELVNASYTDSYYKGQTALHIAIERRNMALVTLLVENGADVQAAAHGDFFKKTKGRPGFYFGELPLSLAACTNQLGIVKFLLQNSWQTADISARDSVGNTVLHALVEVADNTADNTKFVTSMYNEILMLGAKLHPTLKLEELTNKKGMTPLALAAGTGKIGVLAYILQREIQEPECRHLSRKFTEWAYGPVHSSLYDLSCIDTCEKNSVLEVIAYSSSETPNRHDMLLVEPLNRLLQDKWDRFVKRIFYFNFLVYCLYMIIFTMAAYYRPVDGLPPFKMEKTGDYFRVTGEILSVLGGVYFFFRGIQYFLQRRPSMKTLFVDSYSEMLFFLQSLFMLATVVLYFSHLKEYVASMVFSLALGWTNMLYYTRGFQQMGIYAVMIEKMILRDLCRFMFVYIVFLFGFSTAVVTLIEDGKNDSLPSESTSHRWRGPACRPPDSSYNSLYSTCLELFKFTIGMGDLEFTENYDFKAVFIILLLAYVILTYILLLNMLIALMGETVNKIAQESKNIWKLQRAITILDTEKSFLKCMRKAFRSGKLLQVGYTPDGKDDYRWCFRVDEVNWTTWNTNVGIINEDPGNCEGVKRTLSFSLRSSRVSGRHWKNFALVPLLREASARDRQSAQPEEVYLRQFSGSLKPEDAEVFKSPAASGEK
# Sequence of M-phase phosphoprotein 8 (Homo sapiens) (Q99549 whole entry, looked up): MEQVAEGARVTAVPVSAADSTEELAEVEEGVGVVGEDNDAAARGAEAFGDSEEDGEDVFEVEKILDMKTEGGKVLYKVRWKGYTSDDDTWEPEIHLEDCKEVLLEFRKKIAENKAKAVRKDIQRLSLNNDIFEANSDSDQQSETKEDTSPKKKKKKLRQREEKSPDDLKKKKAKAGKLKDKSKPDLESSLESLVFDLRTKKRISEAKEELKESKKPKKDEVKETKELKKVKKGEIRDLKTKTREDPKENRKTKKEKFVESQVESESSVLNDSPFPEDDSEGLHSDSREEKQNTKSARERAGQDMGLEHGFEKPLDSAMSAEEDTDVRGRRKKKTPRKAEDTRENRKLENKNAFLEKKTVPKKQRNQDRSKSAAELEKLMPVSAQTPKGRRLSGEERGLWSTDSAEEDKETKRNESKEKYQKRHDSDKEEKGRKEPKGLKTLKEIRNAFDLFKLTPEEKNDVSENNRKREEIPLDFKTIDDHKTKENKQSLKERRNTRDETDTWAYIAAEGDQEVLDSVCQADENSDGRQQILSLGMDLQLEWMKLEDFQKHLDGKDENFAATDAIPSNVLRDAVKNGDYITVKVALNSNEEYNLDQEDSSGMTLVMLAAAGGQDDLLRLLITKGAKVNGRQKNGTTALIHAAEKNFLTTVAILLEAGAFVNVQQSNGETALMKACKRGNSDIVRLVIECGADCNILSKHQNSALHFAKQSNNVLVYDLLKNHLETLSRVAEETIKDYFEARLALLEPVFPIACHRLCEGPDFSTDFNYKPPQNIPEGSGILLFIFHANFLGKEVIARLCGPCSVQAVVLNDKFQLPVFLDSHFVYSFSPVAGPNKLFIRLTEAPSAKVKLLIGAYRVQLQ
smiles,measurement,setting,value
COC(=O)C1=C(C#N)NC(C)=C(C(=O)OC(C)C)C1c1cccc([N+](=O)[O-])c1 (stereo not drawn),Potency,[1],inactive
C=CCSSSCC=C,Potency,[1],inactive
O=C(O)CCC(=O)C(=O)O,Potency,[1],inactive
C=C1C(=CC=C2CCC[C@@]3(C)[C@@H]2CC[C@H]3[C@H](C)CCCC(C)C)C[C@@H](O)C[C@@H]1O,Potency,[1],inactive
Cc1cn([C@H]2C[C@H](O)[C@@H](CO)O2)c(=O)[nH]c1=O,Potency,[1],inactive
CC(C)N=c1cc2n(-c3ccc(Cl)cc3)c3ccccc3nc-2cc1Nc1ccc(Cl)cc1,Potency,[1],inactive
C[C@]12O[C@H](C[C@]1(O)CO)n1c3ccccc3c3c4c(c5c6ccccc6n2c5c31)CNC4=O,Potency,[1],inactive
CCCC(=O)O[C@]1(C(=O)CCl)[C@H](C)C[C@@H]2[C@H]3CCC4=CC(=O)C=C[C@]4(C)[C@@]3(F)C(=O)C[C@@]21C,Potency,[1],inactive
Cc1c(C)c2c(c(C)c1O)CC[C@@](C)(CCC[C@H](C)CCC[C@H](C)CCCC(C)C)O2,Potency,[1],inactive
CC(=O)N[C@@H](CC(=O)O)C(=O)N[C@@H](CCC(=O)O)C(=O)O (Ac-Asp-Glu-OH),Potency,[2],25.1 µM (active)
CC(C)(C)C(=O)OCOC(=O)[C@@H]1N2C(=O)[C@@H](N=CN3CCCCCC3)[C@H]2SC1(C)C,Potency,[1],inactive
O=C(O)CN(CCN(CC(=O)O)CC(=O)O)CC(=O)O,Potency,[1],inactive
C#C[C@]1(O)CC[C@H]2[C@@H]3CCC4=CCCC[C@@H]4[C@H]3C(=C)C[C@@]21CC,Potency,[1],inactive
C#CCOc1ccc2c(C)cc(=O)oc2c1,Potency,[1],inactive
O=C(Nc1cccc(C(F)(F)F)c1)c1cc(Br)cc(Br)c1O,Potency,[1],inactive
CCCCCCCCCCCC[n+]1ccc2ccccc2c1,Potency,[1],inactive
CC[N+](C)(C)Cc1ccccc1Br,outcome,[3],inactive
same,outcome,[4],inactive
same,outcome,[5],inactive
same,Potency,[1],inactive
same,outcome,[6],inactive
same,outcome,[7],inactive
O=C(O)c1cc(O)c2c(c1)[O][Bi][O]2,Potency,[2],15.8 µM (active)
